Data on 20 sequences can be found in the OligoGym collection.
Also: reference of the scale not given here.

One test concerns the target KRTAP13-2. Kind of test: pooled miR-30 sensor sort-seq; sequence = guide strand. Particulars: shRNA.
Sequence TAACCCAGGGATCTGACACCAC had a sensor-assay potency score (higher = more potent) of -0.823.
As for TAAGTCGTCTTGCAAGGACTGC, the sensor-assay potency score (higher = more potent) is -0.646.
The same measure, in the same setting: in the case of ACAGCTTCCATAACCCAGGGAT it was -0.532; in that of TAGCGCAGGTAGTCACCACAGG, -0.777; in that of TGGTCTGTAACAAGGAGACTGG, -0.828.
Take TAGGACGTCTGGCAGCTGGTGG: the sensor-assay potency score (higher = more potent) was -1.01.
As to TAGAGACCCAGAGTAAGTCGTC, the sensor-assay potency score (higher = more potent) stood at 0.623.
As to TAGGCTGGTCTGTAACAAGGAG, the sensor-assay potency score (higher = more potent) is -0.634.

Another test addresses KRTAP4-5. The description is as above. Conditions: shRNA.
In the case of TTTAATGAATGTGATTGTCTGT, the sensor-assay potency score (higher = more potent) was determined as 0.174.
In the case of ATTCACAGCAATAGGGGCGGCA, the sensor-assay potency score (higher = more potent) is -0.786.
Sequence TGGATTCACAGCAATAGGGGCG showed a sensor-assay potency score (higher = more potent) of -0.512.
Same read-out and setting: in the case of TAGGGTGGCAGCAGGTGGGCTG it was -0.712; in that of TGGTCTGGCAGCAGCAGGGGCG, -1.72.
As to TAACATATTTTAATGAATGTGA, the sensor-assay potency score (higher = more potent) is -0.0651.
TGGAGATGCAGCAGCTAGGGTG: the sensor-assay potency score (higher = more potent) was -1.53.
On the same count and under the same terms, in the case of TTAATGAATGTGATTGTCTGTC it was 0.0544; in that of TGGTAGCACACAGACTGGCAGC, -1.41.
Same read-out and setting: in the case of TTATATGAGATCATCACAGTTA it was 0.439.
Still for that read-out and setting: in the case of ATGAATGTGATTGTCTGTCATT it was -1.58; in that of TGCTCAGAGCTGACAGAGCCAC, -1.57.
